Compound activity (PubChem BioAssay)
Rows were chosen to be rich in hits. Some 2.2% of all compounds tested hit in one or more screens of this group.
Abeta yeast res: restores growth of yeast expressing A-beta42 peptide; yeast expressing A-beta42, growth rescue, OD600, 48 h; response scale: 0% DMSO, 100% iron-clioquinol control; Potency, µM (series often up to 46.1 µM), hits mostly activators; 410,000 compounds, 0.063% hits; AID 1347071; further: nearly all actives have a fitted effect of over 55% in size
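Yeast A-beta toxicity model in growth medium with pinned compounds, 48 h at 30 C; growth read as absorbance at 600 nm. Normalized to FeCl3/clioquinol equimolar mix (positive) and DMSO (negative).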
aSyn yeast inh: inhibitors of alpha-synuclein toxicity in yeast; Yeast expressing alpha-synuclein, growth rescue, BacTiter-Glo, 24 h; Potency, µM (highest dose often 46.1 µM), for inactives: at the top dose growth rescue (activation), most hits filed as activators; 370,000 compounds, 0.14% hits; AID 652106; further: % of control where 0% means no effect; nearly all actives have a fitted effect of over 65% in size
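Readout is rescue of growth in alpha-synuclein-expressing yeast, so inhibitors of toxicity appear as activators. Growth after 24 hr at 30 deg C in galactose medium is quantified by luminescence.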
Mito fusion act: inhibitors of mitochondrial division or activators of mitochondrial fusion; S. cerevisiae fusion-defective mutant growth rescue, CellTiterGlo 48 h; Potency, µM (highest dose often 46.1 µM), without a hit: at the highest dose growth rescue (activation), actives largely listed as activators; 320,000 compounds, 0.23% hits; AID 485298; further: % of control where 0% means no effect; nearly all actives have a fitted effect of over 45% in size
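Read-out: ATP-based luminescence (CellTiterGlo, 10 min ambient) reporting growth of fusion-defective ts yeast after 48 hours at 37C on glycerol/ethanol YPEG medium in the presence of compound.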
FUS suppressor: rescues growth of FUS-expressing yeast. AID 1347120. Potency, µM (series often up to 76.6 µM), actives largely listed as activators. 390,000 compounds, 0.24% hits. S. cerevisiae FUS-expressing, growth rescue, OD600, 24 h;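 further: plate controls were DMSO vehicle for no effect and reference control for full effect; nearly all actives have a fitted effect of over 55% in size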
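S. cerevisiae expressing FUS from galactose induction served as the toxicity model. Growth after 24hr at 30C, read as absorbance at 600 nm, indicates suppression of toxicity; compounds dosed at several concentrations.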
TDP43 rescue: rescues yeast growth from TDP-43 toxicity; TDP-43 expressing yeast growth rescue, BacTiter-Glo, 24 h; Potency, µM (highest dose often 46.1 µM), without a hit: top-dose growth rescue (activation), most hits filed as activators; 410,000 compounds, 1.8% hits; AID 652104; further: % of control where 0% means no effect; nearly all actives have a fitted effect of over 50% in size
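Readout is BacTiter-Glo luminescence of cell growth, so inhibitors register as activators. TDP-43-expressing yeast at OD600=0.02 in galactose medium, after raffinose pregrowth to mid-log, were incubated with compound for 24 hr at 30 deg C.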
Active calls of the source: *; i = inactive; u = inconclusive; x = no result given; ! = not confirmed by another sample; [ ] = remark or other dose. The call rests on the fitted dose curve; in most records, active means well fitted curve in the direction sought with a large enough effect; inconclusive means small, poorly fitted or top-dose-only effect, or another doubt; inactive means no such curve, though single readings can be large; an effect the other way counts as inactive or inconclusive. Potency means the concentration at half of the fitted maximal effect.

SMILES	Abeta yeast res	aSyn yeast inh	Mito fusion act	FUS suppressor	TDP43 rescue
COC(=O)CC1Oc2ccc(Cl)cc2-n2cc(-c3ccc(C)cc3)nc21 (stereo not drawn)	i	x	x	i	-1%
COc1ccc(NC(=O)CCn2c(=O)c3cccn3c3ccccc32)c(OC)c1	i	8%	-1%	i	22µM*
Cc1ccc(N2CC(NC(=O)C3CCCC3)CC2=O)cc1 (stereo not drawn)	i	x	x	i	22%
CCn1nc(NS(=O)(=O)c2cccc3nonc23)c2cc3ccc(C)cc3nc21	i	-21%	-2%	i	-3%
COC(=O)Cn1ccc2cc(S(=O)(=O)N3CCCCCC3)ccc21	i	11%	-2%	i	16µM*!
Cc1ccc(-c2nn(-c3ccc(F)cc3F)c3c2cnc2ccc(F)cc23)cc1	i	x	x	i	u
COc1ccc(Nc2nc3cc(-c4ccsc4)sc3c(=O)n2C)cc1OC	i	16%	x	28µM*	u
COc1ccc2c(c1)c(=O)c(C(=O)c1ccccc1)cn2CC(=O)Nc1ccc2c(c1)OCO2	i	x	x	i	15%
CC1CC(C)CN(C(=O)c2cc3ccccc3o2)C1 (stereo not drawn)	i	2%	-1%	i	u
O=C1c2ccccc2C(=O)c2c1cccc2N1CCCC1	i	-23%	19%	x	14µM*
COc1cccc(C(=O)Nc2cccc(NC(=O)c3ccc(Cl)cc3Cl)c2)c1	i	x	x	i	11µM*
CC(C)c1ccc(/C=C2\C=Cc3ccccc32)cc1	x	-1%	x	x	x
CC1=C(C(=O)N2CCc3ccccc32)C2(CCC(C)CC2)OC1=O (stereo not drawn)	i	x	-3%	i	13µM*
Nc1ccc2c(c1)C(=O)C(=O)c1ccccc1-2	i	-81%	-14%	i	-92%
COc1ccc2[nH]c3c(c2c1)CCN1C(=O)C(CC(=O)NCC24CC5CC(CC(C5)C2)C4)C[C@H](C(=O)N(C(C)C)C(C)C)[C@@]31C (stereo partly drawn)	i	-15%	x	u	11µM*
CC1(C)Cc2c(sc3nnn(CC(=O)Nc4ccccc4)c(=O)c23)CO1	i	14%	-4%	i	15%
Cc1ccc(C(=O)O)cc1Nc1nc2ccccc2n2nnnc12	i	x	x	i	-17%
COc1ccccc1N1CCN(S(=O)(=O)c2c(C)sc3ncn(CC(=O)N(C)c4ccc(Cl)cc4)c(=O)c23)CC1	i	x	x	i	7%
O=[N+]([O-])c1cc([N+](=O)[O-])c2cccnc2c1Oc1ccccc1O	i	4%	-8%	x	2µM*
COc1cccc(NC(=O)c2oc3ccccc3c2NC(C)=O)c1	i	-1%	2%	i	-11%
COc1cccc(C(C)(O)c2nc(-c3ccc(F)c(Cl)c3)cs2)c1 (stereo not drawn)	i	-22%	x	i	-61%
CCn1ncc(/C=N\NC(=O)c2ccc3c(c2)c(C)c(C)n3Cc2ccccc2)c1C	i	9%	-3%	u	4%
CCCC1(C)C(C#N)(C#N)C1(C#N)C#N	x	15µM*	u	x	x
CCOC(=O)c1ccc(S(=O)(=O)Nc2cc(C(C)(C)C)no2)cc1	i	18%	3%	i	13µM*
CCOc1cccc(NC(=O)C2CC(=O)N(C)C(=Nc3cccc(OC)c3)S2)c1 (stereo not drawn)	i	x	x	u	35µM*
SMILES	Abeta yeast res	aSyn yeast inh	Mito fusion act	FUS suppressor	TDP43 rescue
CCN(CC)C(=O)[C@H]1CC(CC(=O)NCC23CC4CC(CC(C4)C2)C3)C(=O)N2CCc3c([nH]c4ccccc34)[C@]12C (stereo partly drawn)	i	u	x	i	28µM*
Cc1cc(N2CCN(C(=O)c3cccs3)CC2)c(F)cc1[N+](=O)[O-]	i	7%	21%	i	13µM*
Cc1ccc(C(=O)/C=C/c2ccc(-c3ccc(C)cc3)o2)cc1	i	23%	2%	14µM*	-25%
Brc1ccc(-c2csc(N3CCCCC3)n2)cc1	x	x	12%	x	x
Cc1ccc2[nH]c(-c3cccc(F)c3)cc(=O)c2c1	i	7%	-2%	i	19%
Cc1ccc(CN2C(=O)C3(c4ccccc42)N(c2cccc(C(F)(F)F)c2)C(=O)CS3(=O)=O)cc1 (stereo not drawn)	i	18%	x	i	26%
CCC(=O)N(CC)c1nc(-c2ccc(OC)cc2)cs1	i	-23%	-3%	i	5µM*
COc1ccc(-c2csc(C(O)c3ccc(OC)cc3)n2)cc1 (stereo not drawn)	i	u	x	i	u
COc1cc(/C=C/c2ccc3cccc(O)c3n2)cc(OC)c1OC	i	-10%	30%	i	22%
O=C(NCc1ccc(C(F)(F)F)cc1)c1ccc(-c2cccnc2)c2ccoc12	i	-5%	x	u	13µM*
CCOc1ccc(CCNC(=O)Cn2ccc3cc(S(=O)(=O)N4CCCCC4)ccc32)cc1	i	x	x	18µM*	12%
CCSc1nc(CC)c2c(c1C#N)CCCC2	i	9%	8.9µM*	i	17%
CCOc1cc2[nH]c(=O)n(CCCCC(=O)N3CCN(c4ccc(OC)cc4)CC3)c(=O)c2cc1OCC	i	x	x	i	1%[9.22 µM]
CC(C)(C#N)Cc1cc(CC(C)(C)C#N)cc(C(C)(C)C)c1	i	-10%	-1%	i	-20%
CCc1ccc(Nc2ncnc3c2cnn3-c2cc(Cl)ccc2C)cc1	i	x	x	i	16%
Cn1c(=O)c(Sc2ccccc2)c(O)c2ccccc21	i	-6%	-8%	i	13µM*
C=C1C[C@@]23CC[C@H]4[C@@](C)(CCC[C@@]4(C)C(=O)O)[C@@H]2CC[C@]1(O)C3	x	0%	u	x	x
Cc1ccn2cc(CNC(=O)c3cccc(C(F)(F)F)c3)nc2c1	i	x	x	i	18%
CC(C)(C)OC(=O)N1CCCN(C(c2cc3ccccc3o2)c2nnnn2C(C)(C)C)CC1 (stereo not drawn)	i	-7%	x	16µM*	u
CCc1ccc(-n2c(N3CCN(c4cccc(C)c4C)CC3)nc3ccccc3c2=O)cc1	i	x	x	i	13%
COc1ccc(C(=O)Nc2cccc(-c3nnc(-c4ccco4)o3)c2)cc1	i	-18%	18%	i	16µM*
Cc1cc(C)cc(C(=O)O/N=C(\N)c2ccc(Br)cc2)c1	i	1%	15%	i	35µM*
Cc1cccc(OCC(=O)Nc2ccc3c(c2)OCCO3)c1	i	-2%	10%	i	18µM*
